In the supplement of paper PMC9492666:
Counter-ions that a name gives are not always drawn.

What was measured:
HCC1937 = assay: relative cell viability, compound alone, vs DMSO (fraction of DMSO control); higher = less growth inhibition; conditions: 72 h
MDA-MB-231 = assay: as above; conditions: 72 h
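Also: viability read out with the CCK-8 kit in 96-well plates, screening a set of 303 compounds acting on lipid metabolism targets.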

O=C(O)c1cccnc1Nc1cccc(C(F)(F)F)c1 [Niflumic acid]
relative cell viability (HCC1937): 1.09 | relative cell viability (MDA-MB-231): 0.89

NC(=O)c1ncn([C@@H]2O[C@H](CO)[C@@H](O)[C@H]2O)c1N [AICAR (Acadesine)]
relative cell viability (HCC1937): 0.804 | relative cell viability (MDA-MB-231): 0.892

Nc1ncnc2c1ncn2[C@@H]1O[C@H](COP(=O)(O)O)[C@@H](O)[C@H]1O [Adenosine 5'-monophosphate]
relative cell viability (HCC1937): 0.663 | relative cell viability (MDA-MB-231): 0.81

CCCCC[C@H](O)CC(=O)CCc1ccc(O)c(OC)c1 [6-Gingerol]
relative cell viability (HCC1937): 0.646 | relative cell viability (MDA-MB-231): 0.862

CCC(C)(Oc1ccc(C2(c3ccc(OC(C)(CC)C(=O)O)cc3)CCCCC2)cc1)C(=O)O (stereo unspecified) [Clinofibrate]
relative cell viability (HCC1937): 0.901 | relative cell viability (MDA-MB-231): 0.846

COc1cccc(-n2c(=O)[nH]c3cc(Cl)n(-c4ccc(-c5cccc(OC)c5O)cc4)c3c2=O)c1
relative cell viability (HCC1937): 0.835 | relative cell viability (MDA-MB-231): 0.903

N=C(N)NCCC(=O)O [3-Guanidinopropionic Acid]
relative cell viability (HCC1937): 0.734 | relative cell viability (MDA-MB-231): 0.94

COc1ccc2c(=O)c(-c3ccccc3)coc2c1 [7-Methoxyisoflavone]
relative cell viability (HCC1937): 0.594 | relative cell viability (MDA-MB-231): 0.859

COc1ccc(Nc2ccn(-c3ccccc3)n2)cc1
relative cell viability (HCC1937): 0.868 | relative cell viability (MDA-MB-231): 1

CNC(=O)c1cccc(NC(=O)N2CCC(Oc3ccccc3Cl)CC2)c1
relative cell viability (HCC1937): 0.991 | relative cell viability (MDA-MB-231): 0.974

CCCCCCCCCCCCCCOc1ccc(C(=O)O)o1
relative cell viability (HCC1937): 1.07 | relative cell viability (MDA-MB-231): 1

Cc1nc2c([nH]1)c(=O)n(C)c(=O)n2Cc1ccco1 [Furafylline]
relative cell viability (HCC1937): 0.721 | relative cell viability (MDA-MB-231): 0.924

CC(C)(Oc1ccc(C2CC2(Cl)Cl)cc1)C(=O)O (stereo unspecified) [Ciprofibrate]
relative cell viability (HCC1937): 1.15 | relative cell viability (MDA-MB-231): 0.937

COc1ccc(C(=O)/C=C/c2ccccc2)cc1 [4'-Methoxychalcone]
relative cell viability (HCC1937): 0.73 | relative cell viability (MDA-MB-231): 0.889

C[C@@H]1OCC2(CCN(c3cnc(Sc4ccnc(N)c4Cl)c(N)n3)CC2)[C@@H]1N
relative cell viability (HCC1937): 0.896 | relative cell viability (MDA-MB-231): 0.996

COc1ccc(-n2c(SCCCN3C(=O)c4cccc5cccc(c45)C3=O)nnc2-c2ccncc2)cc1
relative cell viability (HCC1937): 0.661 | relative cell viability (MDA-MB-231): 0.877

O=S(=O)(Nc1ccc(C(O)(C(F)(F)F)C(F)(F)F)cc1)c1cccs1
relative cell viability (HCC1937): 1.1 | relative cell viability (MDA-MB-231): 1.03

Nn1nnc2ccccc21 [1-Aminobenzotriazole]
relative cell viability (HCC1937): 1.07 | relative cell viability (MDA-MB-231): 0.937

O=C(/C=C/c1ccc(/C=C/C(=O)Nc2ccc(C3=NCCN3)cc2)cc1)Nc1ccc(C2=NCCN2)cc1
relative cell viability (HCC1937): 0.772 | relative cell viability (MDA-MB-231): 0.765

CN(C)CCOC(=O)COc1ccc(Cl)cc1 [Meclofenoxate hydrochloride]
relative cell viability (HCC1937): 0.782 | relative cell viability (MDA-MB-231): 0.933

CN1CCN(c2ccc(/C=C(\C#N)c3ccccc3Br)cc2)CC1 [DG172 (dihydrochloride)]
relative cell viability (HCC1937): 0.933 | relative cell viability (MDA-MB-231): 0.965

CC[C@H](C)C(=O)O[C@H]1C[C@H](O)C=C2C=C[C@H](C)[C@H](CC[C@@H](O)C[C@@H](O)CC(=O)O)[C@H]21 [Pravastatin sodium]
relative cell viability (HCC1937): 0.918 | relative cell viability (MDA-MB-231): 0.964

COC(=O)N(CC(=O)O)Cc1cccc(OCc2nc(-c3ccc(Cl)cc3)oc2C)c1
relative cell viability (HCC1937): 1.08 | relative cell viability (MDA-MB-231): 0.834

C[C@H](CCOc1cccc(CC(=O)O)c1)N(Cc1cccc(C(F)(F)F)c1Cl)CC(c1ccccc1)c1ccccc1
relative cell viability (HCC1937): 0.632 | relative cell viability (MDA-MB-231): 0.841

O=C(Nc1ccc(C(O)(C(F)(F)F)C(F)(F)F)cc1)c1ccccc1Cl
relative cell viability (HCC1937): 1.05 | relative cell viability (MDA-MB-231): 1.01

O=C(O)c1cc2c(Cl)c(N3CCN(S(=O)(=O)c4c(Cl)cccc4Cl)CC3)ccc2o1 [Vonafexor]
relative cell viability (HCC1937): 1.16 | relative cell viability (MDA-MB-231): 1.16

CC(C)OC(=O)C(C(=O)OC(C)C)=C1SC=CS1 [Malotilate]
relative cell viability (HCC1937): 0.686 | relative cell viability (MDA-MB-231): 0.828

CCOC(=O)N1c2ccc(C(F)(F)F)cc2[C@@H](N(Cc2cc(C(F)(F)F)cc(C(F)(F)F)c2)C(=O)OC)C[C@H]1CC [Torcetrapib]
relative cell viability (HCC1937): 0.745 | relative cell viability (MDA-MB-231): 0.781

C[C@]12C=CC(=O)N[C@@H]1CC[C@@H]1[C@@H]2CC[C@]2(C)[C@@H](C(=O)Nc3cc(C(F)(F)F)ccc3C(F)(F)F)CC[C@@H]12 [Dutasteride]
relative cell viability (HCC1937): 0.798 | relative cell viability (MDA-MB-231): 0.777

CC(C)OC(=O)CCC/C=C\C[C@@H]1[C@@H](CC[C@@H](O)CCc2ccccc2)[C@H](O)C[C@@H]1O [Latanoprost]
relative cell viability (HCC1937): 1.43 | relative cell viability (MDA-MB-231): 0.88

Cc1cc(=O)oc2c(O)c(O)ccc12 [7,8-Dihydroxy-4-methylcoumarin]
relative cell viability (HCC1937): 0.911 | relative cell viability (MDA-MB-231): 1.02

O=C(c1c2ccccc2cc2ccccc12)N1CCC(N2CCC[C@@H](C(=O)N3CCOCC3)C2)CC1
relative cell viability (HCC1937): 0.763 | relative cell viability (MDA-MB-231): 0.836

CCN(CC)Cc1ccc(C(=O)N(CCc2ccccc2OC)[C@@H]2CCNC2)cc1
relative cell viability (HCC1937): 1.45 | relative cell viability (MDA-MB-231): 0.979

CC[C@H](C)C(=O)O[C@H]1C[C@@H](C)C=C2C=C[C@H](C)[C@H](CC[C@@H]3C[C@@H](O)CC(=O)O3)[C@H]21 [Lovastatin]
relative cell viability (HCC1937): 1.13 | relative cell viability (MDA-MB-231): 0.657

Oc1ccc(/C=C/c2cc(O)cc(O)c2)cc1 [Resveratrol]
relative cell viability (HCC1937): 0.67 | relative cell viability (MDA-MB-231): 0.755

O=C1c2cccc(O)c2C(=O)c2c(O)cccc21 [Antrapurol]
relative cell viability (HCC1937): 0.699 | relative cell viability (MDA-MB-231): 0.808

COC(=O)/C=C/c1cccc(N(Cc2ccc(-c3ccc(N(C)C)cc3)cc2)C(=O)C2CCCCC2)c1 [Fexaramine]
relative cell viability (HCC1937): 0.805 | relative cell viability (MDA-MB-231): 0.924

O=C(Nc1ccncc1)c1cc([N+](=O)[O-])ccc1Cl
relative cell viability (HCC1937): 0.81 | relative cell viability (MDA-MB-231): 0.831

C[C@H](CCC(=O)O)[C@H]1CC[C@H]2[C@@H]3CC[C@@H]4C[C@H](O)CC[C@]4(C)[C@H]3CC[C@]12C [Lithocholic acid]
relative cell viability (HCC1937): 1.16 | relative cell viability (MDA-MB-231): 0.99

CN(CCOc1ccc(CC2SC(=O)NC2=O)cc1)c1ccccn1 (stereo unspecified) [Rosiglitazone maleate]
relative cell viability (HCC1937): 0.841 | relative cell viability (MDA-MB-231): 0.86

O=C(NNc1ccccc1)c1ccncc1 [PluriSln 1]
relative cell viability (HCC1937): 0.925 | relative cell viability (MDA-MB-231): 0.814

Cc1nc2ccc(C(=O)N3CCC4(CC3)CC(=O)c3c(cnn3C(C)C)C4)cc2[nH]1
relative cell viability (HCC1937): 0.71 | relative cell viability (MDA-MB-231): 0.859

O=C(Nc1ccccc1)N1CCN(c2nc(-c3ccccc3)ns2)CC1
relative cell viability (HCC1937): 0.807 | relative cell viability (MDA-MB-231): 0.821

CN(C)C(=N)NC(=N)N [Metformin]
relative cell viability (HCC1937): 0.646 | relative cell viability (MDA-MB-231): 0.93

c1ccc([C@H]2CN3CCSC3=N2)cc1 [Levamisole hydrochloride]
relative cell viability (HCC1937): 0.815 | relative cell viability (MDA-MB-231): 0.887

NC(N)=N/N=C/c1cccc(Cl)c1Cl [Raphin1 acetate]
relative cell viability (HCC1937): 1.01 | relative cell viability (MDA-MB-231): 0.822

C[C@H](CCOc1cccc(CC(=O)O)c1)N(Cc1cccc(C(F)(F)F)c1Cl)CC(c1ccccc1)c1ccccc1 [RGX-104 free Acid]
relative cell viability (HCC1937): 0.613 | relative cell viability (MDA-MB-231): 0.863

CCC(=O)O[C@]1(C(=O)CCl)[C@@H](C)C[C@H]2[C@@H]3C[C@H](F)C4=CC(=O)C=C[C@]4(C)[C@@]3(F)[C@@H](O)C[C@@]21C [Halobetasol Propionate]
relative cell viability (HCC1937): 1.12 | relative cell viability (MDA-MB-231): 1.13

O=C(O)C(O)Cc1ccc(O)c(O)c1 (stereo unspecified) [Sodium Danshensu]
relative cell viability (HCC1937): 0.718 | relative cell viability (MDA-MB-231): 0.818

C=C(C)[C@@H]1CC[C@]2(CO)CC[C@]3(C)[C@H](CC[C@@H]4[C@@]5(C)CC[C@H](O)C(C)(C)[C@@H]5CC[C@]43C)[C@@H]12 [Betulin]
relative cell viability (HCC1937): 0.886 | relative cell viability (MDA-MB-231): 0.907

O=C(Nc1cnccc1Cl)N1CCN(Cc2ccc3c(c2)OC(F)(F)O3)CC1
relative cell viability (HCC1937): 0.747 | relative cell viability (MDA-MB-231): 0.771

CCCCCCCCCCC#CC#CCCCCCCCCC(=O)O [10,12-Tricosadiynoic acid]
relative cell viability (HCC1937): 0.712 | relative cell viability (MDA-MB-231): 0.911

CCCCCC=CC(=O)CCc1ccc(O)c(OC)c1 [6-Shogaol]
relative cell viability (HCC1937): 0.937 | relative cell viability (MDA-MB-231): 0.978

C[N+](C)(C)CC(O)CC(=O)[O-] (stereo not drawn) [L(-)-Carnitine]
relative cell viability (HCC1937): 0.738 | relative cell viability (MDA-MB-231): 0.876

COCCNC(=O)Nc1ccc2nc(-c3cccs3)c(-c3cccs3)nc2c1 [Ac-CoA Synthase Inhibitor1]
relative cell viability (HCC1937): 0.959 | relative cell viability (MDA-MB-231): 0.91

C=C1C[C@]2(O)O[C@@]3(CC2=C(C)C)[C@@H](C)CC[C@@H]13 [Isocurcumenol]
relative cell viability (HCC1937): 0.933 | relative cell viability (MDA-MB-231): 0.92

COC(=O)c1cc(Cl)c(O)c(S(=O)(=O)Nc2cc(-c3ccccc3)c(F)cc2F)c1
relative cell viability (HCC1937): 0.737 | relative cell viability (MDA-MB-231): 0.833

CC[C@@H]1/C=C(\C)C[C@H](C)C[C@H](OC)[C@H]2O[C@@](O)(C(=O)C(=O)N3CCCC[C@H]3C(=O)O[C@H](/C(C)=C/[C@@H]3CC[C@@H](O)[C@H](OC)C3)[C@H](C)[C@@H](O)CC1=O)[C@H](C)C[C@@H]2OC [Ascomycin]
relative cell viability (HCC1937): 0.185 | relative cell viability (MDA-MB-231): 0.236

CCC(=O)O[C@]1(C(=O)SCF)[C@H](C)C[C@H]2[C@@H]3C[C@H](F)C4=CC(=O)C=C[C@]4(C)[C@@]3(F)[C@@H](O)C[C@@]21C [Fluticasone propionate]
relative cell viability (HCC1937): 1.34 | relative cell viability (MDA-MB-231): 0.813

COc1ccc([C@@H]2OC[C@H]3[C@@H]2CO[C@@H]3c2ccc(O[C@@H]3O[C@H](CO)[C@@H](O)[C@H](O)[C@H]3O)c(OC)c2)cc1OC [Forsythin]
relative cell viability (HCC1937): 1.22 | relative cell viability (MDA-MB-231): 1.06

CN(CCOc1ccc(CC2SC(=O)NC2=O)cc1)c1ccccn1 (stereo unspecified) [Rosiglitazone HCl]
relative cell viability (HCC1937): 0.781 | relative cell viability (MDA-MB-231): 0.947

CC(=O)Nc1nc(C)c(S(=O)(=O)Nc2ccc(C(O)(C(F)(F)F)C(F)(F)F)cc2)s1
relative cell viability (HCC1937): 1.29 | relative cell viability (MDA-MB-231): 1.24

Cc1c(C(=O)NN2CCCCC2)nn(-c2ccc(Cl)cc2Cl)c1-c1ccc(Cl)cc1 [Rimonabant]
relative cell viability (HCC1937): 0.936 | relative cell viability (MDA-MB-231): 0.817

COc1ccc2c(c1)c(CC(=O)O)c(C)n2C(=O)c1ccc(Cl)cc1 [Indometacin]
relative cell viability (HCC1937): 1.28 | relative cell viability (MDA-MB-231): 0.842

CC1=C(C)C(=O)C(C(CCCCCC(=O)O)c2ccccc2)=C(C)C1=O (stereo unspecified) [Seratrodast]
relative cell viability (HCC1937): 1.37 | relative cell viability (MDA-MB-231): 0.809

CC(C)(C)N1C(=O)C(Nc2ccc(N3CCCCC3)cc2)=C(c2ccccc2)S1(=O)=O
relative cell viability (HCC1937): 1.15 | relative cell viability (MDA-MB-231): 0.947

COc1ccc(C2(CNC(=O)c3ccc(NC(=O)c4ccco4)cc3)CCOCC2)cc1
relative cell viability (HCC1937): 0.84 | relative cell viability (MDA-MB-231): 0.873

C[C@H](CCCC(C)(C)O)[C@H]1CC[C@H]2[C@@H]3CC=C4C[C@@H](O)CC[C@]4(C)[C@H]3CC[C@]12C [25-Hydroxycholesterol]
relative cell viability (HCC1937): 0.982 | relative cell viability (MDA-MB-231): 0.89
